STK33 kin inh: blocks human STK33 kinase activity | Q9BYT3 | ADP-Glo luminescence, MBP substrate | inhibition, % at 12.5 µM | hit rate 0.44% among 27,000 | AID 2322; in the data active = inhibition above about 20%
Target sequence (Q9BYT3 whole entry, looked up): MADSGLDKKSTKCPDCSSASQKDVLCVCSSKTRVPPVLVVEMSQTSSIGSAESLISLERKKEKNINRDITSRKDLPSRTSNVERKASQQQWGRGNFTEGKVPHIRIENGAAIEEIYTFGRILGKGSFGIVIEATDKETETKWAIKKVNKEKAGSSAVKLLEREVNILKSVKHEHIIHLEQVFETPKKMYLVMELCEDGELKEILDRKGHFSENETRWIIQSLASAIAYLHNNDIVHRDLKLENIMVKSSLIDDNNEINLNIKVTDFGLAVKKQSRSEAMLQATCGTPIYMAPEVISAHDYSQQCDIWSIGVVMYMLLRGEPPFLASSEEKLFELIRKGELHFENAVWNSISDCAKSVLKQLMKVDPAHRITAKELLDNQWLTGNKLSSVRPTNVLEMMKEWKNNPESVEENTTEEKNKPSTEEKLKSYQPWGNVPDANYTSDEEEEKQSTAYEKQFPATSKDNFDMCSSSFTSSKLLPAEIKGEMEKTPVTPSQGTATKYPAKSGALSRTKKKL
ID4 binder: ID4 (human) binding. hit rate 1.2% among 31,000. small molecule microarray, Flag-ID4 binding, fluorescence F/B. calls only; call rule not given here;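 note: a binder raises fluorescence above local background on the spot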
Target sequence (P47928 whole entry, looked up): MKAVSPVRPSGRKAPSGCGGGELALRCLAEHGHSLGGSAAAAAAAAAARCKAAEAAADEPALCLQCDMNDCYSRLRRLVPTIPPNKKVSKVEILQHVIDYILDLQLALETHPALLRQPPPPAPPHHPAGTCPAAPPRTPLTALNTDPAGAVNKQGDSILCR
Large screens that a line does not name were inactive. Only some compounds are listed: those with a hit (about 1.1% of all), similar ones and a draw of the others.

C[C@@H]1CCCCO[C@@H](CN(C)C(=O)CCC(F)(F)F)[C@@H](C)CN([C@H](C)CO)C(=O)c2cc(NS(=O)(=O)c3ccc(Cl)cc3)ccc2O1	none (no result: ID4 binder)
COc1ccc(S(=O)(=O)N[C@@H]2CCCN(Cc3ccc(OCCO)cc3)C2)cc1	none
Cn1c(SCC(=O)Nc2c(F)cc(F)cc2Br)nnc1-c1ccco1	ID4 binder active
Cc1cccc(N(CC(=O)Nc2ccc(F)cc2)S(C)(=O)=O)c1C	none
C[C@@H]1CN([C@H](C)CO)C(=O)c2cc(C#CCc3ccccc3)cnc2O[C@H]1CN(C)C(=O)C1CC1	none (no result: STK33 kin inh)
O=C1c2cccc(O)c2C(=O)c2c(O)cccc21	STK33 kin inh 27
COC(=O)c1ccc(NC(=O)C2CCN(S(=O)(=O)c3cc(C)ccc3OC)CC2)cc1	none
O=C(O)CCCCCCC(=O)Nc1ccc(C2CC(CSc3nc(-c4ccccc4)c(-c4ccccc4)o3)OC(c3ccccc3)O2)cc1 (configuration not stated)	ID4 binder active (no result: STK33 kin inh)
Cc1nn2c(CN(C(=O)CN3CCOCC3)c3ccccc3)nnc2c2ccccc12	ID4 binder active
Cc1c(C(=O)C2C(=O)C(=O)N(Cc3cccnc3)C2c2cccs2)cnn1-c1ccccc1 (configuration not stated)	none
C[C@H](CO)N1C[C@H](C)[C@H](CN(C)C)Oc2ncc(-c3ccccc3F)cc2C1=O	none (no result: STK33 kin inh)
C[C@H]1CN([C@@H](C)CO)C(=O)c2cc(NC(=O)Nc3ccc4c(c3)OCO4)ccc2O[C@@H]1CN(C)S(=O)(=O)c1ccc(Cl)cc1	none (no result: ID4 binder)
CNC[C@@H]1Oc2ccc(NS(C)(=O)=O)cc2C(=O)N([C@@H](C)CO)C[C@@H]1C	none (no result: ID4 binder)
O=C(COc1ccc(Br)cc1)Nc1cccc(-c2nc3ncccc3o2)c1	none
Brc1c(Br)c(Br)c2n[nH]nc2c1Br	STK33 kin inh 20
C[C@@H]1CN([C@H](C)CO)C(=O)Cc2cc(NC(=O)CCC(F)(F)F)ccc2O[C@H]1CN(C)C	none
COc1ccc2nc(Nc3nc(CSc4ccc(Cl)cc4)cc(=O)[nH]3)nc(C)c2c1	none
CNCCNS(=O)(=O)c1cccc2cnccc12	STK33 kin inh 22
c1ccc2nc(C3=NCCN3)ccc2c1	none (no result: STK33 kin inh)
COc1ccc2oc3ccccc3c(=O)c2c1	STK33 kin inh 61 (no result: ID4 binder)
NCCNS(=O)(=O)c1cccc2c(Cl)cccc12	none
CCCC(=O)N(CCc1c[nH]c2ccccc12)[C@@H]1CC(C(=O)NCCO)=C[C@H](Oc2c(I)cc(CO)cc2OC)[C@H]1O	ID4 binder active (no result: STK33 kin inh)
Cc1c(C(=O)C2C(=O)C(=O)N(Cc3cccnc3)C2c2ccccn2)cnn1-c1ccccc1 (configuration not stated)	ID4 binder active
CC(C)N1C(=O)[C@@]2(Cc3ccccc31)c1ccccc1C(=O)N(Cc1ccccc1Cl)[C@H]2c1ccc(CO)cc1	none
C[C@H](CO)N1C[C@H](C)[C@@H](CN(C)Cc2ccccc2)Oc2ccc(NS(C)(=O)=O)cc2C1=O	ID4 binder active (no result: STK33 kin inh)
C[C@@H]1CCCCO[C@H](CN(C)S(=O)(=O)c2cn(C)cn2)[C@@H](C)CN([C@H](C)CO)C(=O)c2cc(NS(C)(=O)=O)ccc2O1	none
C[C@@H]1CN([C@H](C)CO)C(=O)c2cc(C3=CCCCC3)cnc2O[C@H]1CN(C)Cc1ccc(C(=O)O)cc1	ID4 binder active (no result: STK33 kin inh)
C[C@H](CO)N1C[C@H](C)[C@@H](CN(C)Cc2ccccc2F)Oc2ncc(C3=CCCCC3)cc2C1=O	none (no result: STK33 kin inh)
C[C@H](CO)N1C[C@H](C)[C@@H](CN(C)C(=O)Nc2ccccc2)Oc2ccc(NS(C)(=O)=O)cc2C1=O	ID4 binder active (no result: STK33 kin inh)
CNC[C@H]1Oc2ccc(NS(C)(=O)=O)cc2C(=O)N([C@H](C)CO)C[C@@H]1C	ID4 binder active (no result: STK33 kin inh)
C[C@@H]1CN([C@@H](C)CO)C(=O)Cc2cc(NC(=O)Cc3ccccc3)ccc2O[C@@H]1CN(C)C(=O)Nc1ccc(F)cc1	none
COc1cc(O)c(CC=C(C)C)cc1C(=O)/C=C/c1ccc(O)c(CC=C(C)C)c1	none (no result: ID4 binder)
O=C(O)CCc1nn2c3ccccc3n(CCN3CCCCC3)c2nc1=O	ID4 binder active
Cc1cc(C)nc(NS(=O)(=O)c2ccc(NC(=O)c3ccc(C(=O)c4ccccc4)cc3)cc2)n1	ID4 binder active
C[C@H](CO)N1C[C@H](C)[C@H](CN(C)C(=O)c2ccc(F)cc2)Oc2ncc(C#CC3CC3)cc2C1=O	none (no result: STK33 kin inh)
COc1cc(CNC23CC4CC(C)(CC(C)(C4)C2)C3)cc(Br)c1OCC(N)=O	none
COc1ccc(NC(=S)NCc2cccnc2)cc1OC	none
COC(=O)c1ccccc1NC(=O)CSc1nnc(C23CC4CC(CC(C4)C2)C3)n1C	none
C[C@H](CO)N1C[C@H](C)[C@@H](CN(C)Cc2ccc(C(=O)O)cc2)Oc2c(NC(=O)c3ccncc3)cccc2C1=O	none (no result: STK33 kin inh)
CNC[C@@H]1Oc2ccc(NC(=O)Cc3cn(C)c4ccccc34)cc2CC(=O)N([C@@H](C)CO)C[C@H]1C	ID4 binder active (no result: STK33 kin inh)
COc1ccc(NC(=O)NCc2cccnc2)cc1OC	none
Cc1ccc(S(=O)(=O)N[C@H](Cc2ccccc2)C(=O)CCl)cc1	none (no result: ID4 binder)
COc1cccc(OCC(=O)Nc2ccc(-c3nc4ccccc4[nH]3)cc2)c1	ID4 binder active
C[C@@H]1CN([C@@H](C)CO)C(=O)CCCn2nncc2CO[C@H]1CN(C)C(=O)NC1CCCCC1	none (no result: ID4 binder)
COc1ccc(CN(C)C[C@@H]2Oc3ccc(NC(=O)Nc4ccc5c(c4)OCO5)cc3CC(=O)N([C@@H](C)CO)C[C@H]2C)cc1	ID4 binder active (no result: STK33 kin inh)
O=C1c2ccc(O)cc2C(=O)c2ccc(O)cc21	STK33 kin inh 34
Cc1cc(NC(=O)CSc2nnnn2-c2ccccc2)ccc1Cl	none
C[C@@H]1CN([C@@H](C)CO)S(=O)(=O)c2ccc(C3=CCCC3)cc2O[C@H]1CN(C)C(=O)Nc1ccc2c(c1)OCO2	ID4 binder active (no result: STK33 kin inh)
C[C@@H]1CN([C@H](C)CO)C(=O)Cc2cc(NC(=O)Nc3ccc(C(F)(F)F)cc3)ccc2O[C@H]1CN(C)C	none (no result: ID4 binder)
CC(=O)O[C@@H]1c2c(ccc3ccc(=O)oc23)O[C@@H]1C(C)(C)OC(=O)C=C(C)C	none
Cc1cc(C)nc(NS(=O)(=O)c2ccc(NC(=O)c3ccc(-c4ccccc4)cc3)cc2)n1	none
CSc1nsc(SCC(=O)OC2CC3CCC2(C)C3(C)C)n1 (configuration not stated)	none
C[C@@H]1CN([C@@H](C)CO)C(=O)c2cc(NS(C)(=O)=O)ccc2O[C@@H](C)CCCCO[C@@H]1CN(C)C(=O)Nc1ccccc1	ID4 binder active (no result: STK33 kin inh)
COc1cc(O)c(C(=O)/C=C/c2ccc(OC)c(OC)c2)c(OC)c1	none
C[C@H](CO)N1C[C@H](C)[C@@H](CN(C)C)OCCCC[C@H](C)Oc2ccc(N(C)C)cc2C1=O	none (no result: STK33 kin inh)
Cc1cc(S(=O)(=O)NCC2CCN(C(=O)OC(C)(C)C)CC2)c(C)o1	none (no result: STK33 kin inh)
Cc1cc(=O)[nH]c(SCC(=O)N2CCC(C(N)=O)CC2)n1	none
O=C(CSc1n[nH]c(-c2ccco2)n1)c1ccc(Cl)cc1	none
COc1ccc(CN(C)C[C@H]2Oc3ccc(NC(=O)C4CC4)cc3CC(=O)N([C@@H](C)CO)C[C@@H]2C)cc1	none
C[C@@H]1CN([C@@H](C)CO)C(=O)c2cc(NC(=O)Cn3cnnn3)ccc2O[C@H]1CN(C)S(=O)(=O)c1cccs1	none
COC(=O)c1c2oc(c1C(=O)OC)C(=O)N[C@@H](Cc1ccccc1)Cn1cc(nn1)CNC(=O)[C@H](Cc1ccccc1)NC(=O)N[C@@H](CO)CC2	none (no result: STK33 kin inh)
COc1ccc(-c2nnc(SCC(=O)Nc3c(F)cc(F)cc3Br)n2C)cc1	none
COc1ccc(CN(C)C[C@@H]2Oc3ccc(NC(=O)Cc4cn(C)c5ccccc45)cc3CC(=O)N([C@@H](C)CO)C[C@H]2C)cc1	ID4 binder active (no result: STK33 kin inh)

Source: PubChem
